# Source: PubChem (National Center for Advancing Translational Sciences (NCATS))
# HP1b binding inh – blocks HP1-beta chromodomain binding to methylated histone tails; P83916; AlphaScreen HP1-beta / biotin-H3K9me3 peptide binding; Potency, µM (highest dose often 114 µM), without a hit: at the highest dose activity change, negative = inhibition, most hits filed as inhibitors; hit rate 0.56% among 390,000; further: nearly all actives have a fitted effect of over 70% in size
#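 AlphaScreen: HP1-beta (50 nM) preformed 30 min with biotin-H3(1-18)K9me3 peptide (50 nM) in PBS pH 7.4, 0.01% Tween-20. Compound added for 30 min at RT, then streptavidin donor/nickel chelate acceptor beads (10 ug/mL) for 30 min.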
# G9a inh – inhibitors of human histone lysine methyltransferase G9a; Potency, µM (doses to about 102 µM), inactives show at the highest dose activity, negative = inhibition, actives largely listed as inhibitors; G9a H3K9 monomethylation, AlphaScreen, 2 h; Q96KQ7; AID 504332; hit rate 8.8% among 350,000; further: on the % scale 0 is the no-effect control and ±100 the full control effect; nearly all actives have a fitted effect of over 75% in size
#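 Signal arises when biotinylated H3K9 peptide, once monomethylated, bridges streptavidin donor and antibody-captured acceptor beads. Enzyme at 20 nM was preincubated 15 min with test compounds; peptide 500 nM and SAM 20 uM then reacted for 2 h.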
# L3MBTL1 inh – inhibitors of human L3MBTL1; AlphaScreen L3MBTL1–H3K9me1 peptide binding; Potency, µM (doses to about 57.1 µM), without a hit: top-dose activity, negative = inhibition, hits mostly inhibitors; hit rate 0.66% among 230,000; AID 485360; further: on the % scale 0 is the no-effect control and ±100 the full control effect; nearly all actives have a fitted effect of over 60% in size
#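 L3MBTL1 50 nM + b-AHA-H3(1-15)K9me1 75 nM, 30 min RT; compound added, 30 min RT; streptavidin donor/Ni-chelate acceptor beads 10 ug/mL each final, 30 min RT dark; AlphaScreen read.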
# BAZ2B inh – blocks human BAZ2B; AID 504333; AlphaScreen BAZ2B-H3K14Ac peptide displacement; Potency, µM (top dose mostly 114 µM), without a hit: at the highest dose activity change, negative = inhibition, actives largely listed as inhibitors; hit rate 4.4% among 360,000; further: on the % scale 0 is the no-effect control and ±100 the full control effect; nearly all actives have a fitted effect of over 60% in size
#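 BAZ2B (50 nM) with biotin-H3(5-23)K14Ac peptide (50 nM) in PBS pH 7.4, 0.01% Tween-20, preformed 30 min, then compound 30 min at room temperature; top concentration 110uM. AlphaScreen streptavidin donor/nickel chelate acceptor beads (10 ug/mL final), 20 min dark, signal read.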
# JMJD2A Tudor – blocks the human JMJD2A Tudor domain; hit rate 4.4% among 390,000; AID 504339; Potency, µM (series often up to 114 µM), for the others: top-dose activity change, negative = inhibition, most hits filed as inhibitors; AlphaScreen JMJD2A-Tudor / H3K4me3 peptide binding; further: on the % scale 0 is the no-effect control and ±100 the full control effect; nearly all actives have a fitted effect of over 50% in size
# GLS inh – blocks human kidney-isoform glutaminase activity. Potency, µM (titrated, usually from 45.5 µM), without a hit: at the highest dose activity change, negative = inhibition, hits mostly inhibitors. GLS enzymatic activity, qHTS titration. hit rate 0.21% among 410,000; further: on the % scale 0 is the no-effect control and ±100 the full control effect
#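 Coupled fluorescence readout: glutamate oxidase/HRP/Amplex Red detect glutamate formed by hKGA from L-glutamine (1 mM solution added). Buffer 45 mM KH2PO4 pH 8.2, 0.02% Tween-20; reads at t0 and 30 min RT.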
# * marks the source's active call; other numbers are inactive results; ? = inconclusive; . = no result given; ! = not confirmed by another sample; [ ] = another dose, or the depositor's remark. Only some compounds are listed: those with a hit (about 10% of all), similar ones and a draw of the others. The call rests on the fitted dose curve; in most records, active means well fitted curve in the direction sought with a large enough effect; inconclusive means small, poorly fitted or top-dose-only effect, or another doubt; inactive means no such curve, though single readings can be large; an effect the other way counts as inactive or inconclusive. Potency means the concentration at half of the fitted maximal effect.
SMILES,HP1b binding inh,G9a inh,L3MBTL1 inh,BAZ2B inh,JMJD2A Tudor,GLS inh
N=c1n(CC(=O)c2ccc([N+](=O)[O-])cc2)c2ccccc2n1Cc1ccccc1,6%,45µM*,0%,?,-19%,0%
S=C(NCc1ccc2[nH]c3c(c2c1)CCCC3)Nc1ccccc1,?,?,-9%,32µM*,35µM*,13%
O=C(CN1C(=O)CCC1=O)Nc1nc(-c2ccc3ccccc3c2)cs1,19%,9%,30%,-16%,-7%,1%
CC(=O)c1ccc(NC(=O)CSc2ccc3nnc(-c4ccccn4)n3n2)cc1,46%,89%,.,1%,32µM*,-7%
O=[N+]([O-])c1cccc(CN2CCN(c3ncccn3)CC2)c1,?,11µM*,-7%,?,2.2µM*,-4%
COc1ccc(OCCCC(=O)Nc2nc(C)c(C(C)=O)s2)cc1,-5%,8%[0.501 µM],7%,2%,?,-1%
c1ccc(-c2csc(NC3=NCCCCC3)n2)cc1,25%,14%[59 µM],5%,-38%,-9%,-4%
O=C(Nc1nc(-c2ccc(Cl)cc2)cs1)c1cccnc1,?,40µM*,.,-8%,-22%[11.4 µM],-6%
Cc1ccc2nc(SCC(=O)Nc3cc([N+](=O)[O-])ccc3F)[nH]c2c1,24%,25µM*,-3%,?,-15%,-2%
CN1/C(=C\C=Nc2ccc3ccccc3c2)C(C)(C)c2ccccc21,.,1.8µM*,0%,-35%,.,.
COc1ccc(CNc2ncnc3nc[nH]c23)cc1OC,45%,.,.,.,-13%,.
Cc1ccc(Oc2coc3cc(OCC(=O)NC4CCCCC4)ccc3c2=O)cc1,20%,-5%[59 µM],.,6%,-14%,2%
CCOc1ccc2ccccc2c1C(=O)N[C@@H]1C(=O)N2[C@@H]1SC(C)(C)[C@@H]2C(=O)O,17%,-31%[59 µM],1%,6%,?,4µM*!
Cc1ccc(C)c(S(=O)(=O)n2nc(C)c(S(=O)(=O)N3CCCCCC3)c2C)c1,15%[57 µM],-6%[59 µM],.,-13%,-26%,-7%
CCN(Cc1ccccc1)C1CCN(Cc2ccc(SC)cc2)CC1,?,?,.,50µM*,2.5µM*,-11%
Cc1c(C(=O)NN2CCCCC2)nn(-c2ccc(Cl)cc2Cl)c1-c1ccc(Cl)cc1,.,?,.,.,.,18%
CN(C)S(=O)(=O)c1cccc(NC(=O)COC(=O)/C=C/c2ccc(Br)o2)c1,?,45µM*,-15%,-33%,-14%[11.4 µM],0%
Cc1cnc(C(=O)O)cn1,.,?,.,.,.,2%
Cc1cc(CNC(=O)c2cccc([N+](=O)[O-])c2C)c2ccccc2n1,32%,-33%,8%,-18%,-5%,-19%
O=C(NCCCN1CCOCC1)c1sc2cc(Cl)ccc2c1Cl,12%,-6%,-18%,-11%,-9%,-12%
Oc1c(N=NC(=S)Nc2ccccc2F)c2ccccc2n1Cc1cccc(Cl)c1,?,?,.,11µM*,?,-6%
CCOc1cc(/C=C2\C(=O)N(Cc3ccc(C)cc3)C(C)=C2C(=O)OC)ccc1O,-96%,8.9µM*,-15%,?,25µM*,-2%
Cc1ccc(C)c2[nH]c(=O)c(CN(CCN3CCCC3)C(=O)Nc3cccc(Cl)c3)cc12,13%,28µM*,-11%,-31%,-28%,-11%
